From PubChem BioAssay (NCI)
This is part of a sample that, as a whole, favours compounds with a hit. Of some 79,000 tested, about 15% had one in any assay. Rule as the data show it: active = growth inhibition above about 70%; inactive = the rest. Where a SMILES comes first, the peptide text is derived from it. [ ]: non-standard residue; d: D form. Hpg = N[CH](C(=O)O)c1ccc(O)cc1

Experiments:
[1] = NCI Yeast Anticancer Drug Screen. Data for the rad50 strain (AID 155);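 also: 0% = growth of vehicle-only cultures of the same strain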; conditions: S. cerevisiae rad50 strain growth inhibition; at 50.0 µM; active compounds read high
Method in brief: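 Readout: growth inhibition relative to vehicle-treated cultures. Compound exposure was carried out in a genetically defined yeast strain deficient in DNA damage repair.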

[2] = NCI Yeast Anticancer Drug Screen. Data for the mec2-1 strain (AID 157); conditions: S. cerevisiae mec2-1 strain, at 50.0 µM, active compounds read high
Method in brief: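 Growth inhibition is read against vehicle-treated controls after compound exposure of the mec2-1 yeast strain, which is defective in DNA damage repair or cell cycle control.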

[3] = NCI Yeast Anticancer Drug Screen. Data for the cln2 rad14 strain (AID 165);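 also: 0% = growth equal to vehicle treated cultures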; conditions: S. cerevisiae cln2 rad14 strain, at 50.0 µM, active compounds read high
Method in brief: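 Growth inhibition, relative to vehicle-treated controls, is the read-out. The test organism is a yeast strain with defined genetic alterations, cln2 rad14.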

[4] = NCI Yeast Anticancer Drug Screen. Data for the bub3 strain (AID 167); conditions: S. cerevisiae bub3 mutant strain, at 50.0 µM, active compounds read high
Method in brief: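 Readout: yeast growth inhibition, expressed relative to vehicle-only wells. The test organism is a mutant strain from a panel with lesions in DNA repair or checkpoint genes.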

[5] = NCI Yeast Anticancer Drug Screen. Data for the mlh1 rad18 strain (AID 175); conditions: S. cerevisiae mlh1 rad18 strain growth inhibition; at 50.0 µM; active compounds read high
Method in brief: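 Cells of a genetically altered yeast strain, deficient in DNA damage repair, were treated with compound. Their growth was then compared with that of vehicle-treated cultures to give inhibition.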

Measured: growth inhibition

Nc1nc(SC2CCCCC2)nc2c1ncn2C1OC(CO)C(O)C1O (stereo not given)
inactive: [1] -49.5% | [2] -33% | [3] 0.7% | [4] -4.75% | [5] -13.7%

CCN(CC)C(=O)COc1ccc(Cl)cc1C(C)C
inactive: [1] -17.9% | [2] -16.8% | [3] -2.45% | [4] 14.9% | [5] -31.4%

N#Cc1c(C(=O)NN)c2c(-c3ccc4ccccc4c3)n[nH]c(=O)c2[nH]c1=O
inactive: [1] 20.4% | [2] 23.4% | [3] 4.1% | [4] 7.1% | [5] 42.9%

O=c1[nH]cnc2c1CN(c1ccc(Cl)cc1)C2
inactive: [1] -14.5% | [2] 3.45% | [3] -29.6% | [4] -19.2% | [5] -1.9%

C=CS(=O)(=O)CCCCCCCCCCCCCCCCCC
inactive: [1] -2.35% | [2] 10.7% | [3] -12.8% | [4] 5.3% | [5] 8.9%

O=c1c(Cl)c(Cl)cnn1CCc1ccncc1
inactive: [1] 2.2% | [2] -4.05% | [3] 11.4% | [4] -7.3% | [5] -2.65%

C=Cc1cc2c(cc1O)CC[C@@H]1[C@@H]2CC[C@]2(C)[C@@H](O)CC[C@@H]12
inactive: [1] 17.4% | [2] 17.4% | [3] 29.7% | [4] 22.9% | [5] 36.1%

OC1C2CCC3C2CC(C(O)(c2ccccc2)c2ccccc2)C13 (stereo not given)
inactive: [1] -0.2% | [2] -23.6% | [3] -13.2% | [4] -50% | [5] -15.4%

C=CCNc1nc2c(s1)CCc1cc(OC)c(OC)cc1-2
inactive: [1] 30.1% | [2] 10.6% | [3] 29.4% | [4] 15.2% | [5] 61.6%

CC(=O)C(CCCCCCCCCCC(C(C)=O)C(C)=O)C(C)=O
inactive: [1] -9.3% | [2] -2.75% | [3] -38.6% | [4] -6% | [5] -10.2%

CCOc1ccc(N=Nc2c(C)nn(C(N)=S)c2OCC)cc1
inactive: [1] -54.6% | [2] -21.6% | [3] -38.5% | [4] -5.25% | [5] -7.35%

CC(C)(C)C(N)=O
inactive: [1] 2.4% | [2] -1.25% | [3] -3.9% | [4] -7.25% | [5] -1.25%

NC(=O)/N=C/NC(N)=O
inactive: [1] 21.6% | [2] -14.3% | [3] -5.3% | [4] -24.5% | [5] 2.65%

CCCCCC/C=N\OC(N)=O
inactive: [1] 12.9% | [2] 15.2% | [3] -12.9% | [4] 3.35% | [5] 11.8%

COc1cc(C=O)cc(OC)c1
inactive: [1] -19.3% | [2] -49.3% | [3] 12.4% | [4] -51% | [5] -2.25%

[N-]=[N+]=NC1CCOC(n2cnc3c(N)ncnc32)C1O (stereo not given)
inactive: [1] -2.05% | [2] -3.95% | [3] -33.5% | [4] -4.6% | [5] 1.85%

CCOC(=O)C(N)C(O)c1ccncc1 (stereo not given)
inactive: [1] -8% | [2] -2.45% | [3] -19.8% | [4] 1.5% | [5] 2.2%

COc1ccc2c3ccc4c(c3n(C)c2c1)C(=O)c1ccccc1C4=O
inactive: [1] -38.3% | [2] -36.2% | [3] -14.7% | [4] -22.8% | [5] -46.1%

CC(C)CC(N)C(=O)NC(C(=O)O)c1ccc(O)cc1 (stereo not given) (H-Leu-[Hpg]-OH; configuration not given here)
inactive: [1] -5.3% | [2] -10.1% | [3] -20.4% | [4] 2.7% | [5] 15.8%

CCCC(F)C(=O)OCC (stereo not given)
inactive: [1] 11.5% | [2] -6.35% | [3] -9.35% | [4] 10% | [5] 0.3%

CC(C)c1cc(CN(C)C)c(O)c(C(C)(C)C)c1
inactive: [1] -25.4% | [2] 23.2% | [3] -40% | [4] -14.3% | [5] -8.3%

CC1(C)CNC(C)(C)CN1
inactive: [1] -4.45% | [2] -11.8% | [3] 1.1% | [4] 17.5% | [5] -18%

N#CCCC(CC#N)N1CCN(C(CC#N)CCC#N)CC1 (stereo not given)
inactive: [1] -33.5% | [2] -48.9% | [3] -6.3% | [4] -13.1% | [5] -19.4%

CCCCOc1ccc(C(=O)C(C(c2ccccc2)N2CCOCC2)N2CCOCC2)cc1 (stereo not given)
inactive: [1] -7.8% | [2] -4.85% | [3] -6.8% | [4] -12.2% | [5] 9.2%

CCOC(=O)C1CCCC1S(=O)(=O)c1ccc(C)cc1 (stereo not given)
inactive: [1] -20% | [2] -15.3% | [3] 21.9% | [4] 1.75% | [5] -3.5%

CCCCN(CCOc1ccnc(=O)[nH]1)CC(C)C
inactive: [1] 6% | [2] 13.2% | [3] -35.5% | [4] 11.3% | [5] -7.7%

O=C1/C(=C/c2cccc3ccccc23)Cc2ccccc21
inactive: [1] -6.55% | [2] -25.6% | [3] -5.65% | [4] 18.1% | [5] 7.7%

CC1CCC(C(C)C)C(OC(=O)c2ccccc2O)C1 (stereo not given)
inactive: [1] 16.1% | [2] 6.9% | [3] 33.5% | [4] 12% | [5] 35.5%

Cc1ccc(NC(=O)OCCOc2c(C(C)C)cccc2C(C)C)c([N+](=O)[O-])c1
inactive: [1] -0.8% | [2] -3.3% | [3] -41.9% | [4] -7.7% | [5] 18.4%

O=C(CCc1ccc(O)c(O)c1)NCCc1cc(O)cc(O)c1
inactive: [1] 23.1% | [2] -23.9% | [3] -4.95% | [4] -42.5% | [5] -52.5%

N#CC1CCCC(CBr)C1 (stereo not given)
inactive: [1] -24.9% | [2] -43% | [3] -23.7% | [4] -9.05% | [5] -26.7%

CC(=O)Nc1ccc(OC(=O)Nc2ccc(C)c(NC(=O)Oc3ccc(NC(C)=O)cc3)c2)cc1
inactive: [1] 6.35% | [2] -6.95% | [3] 24.5% | [4] 17.2% | [5] 7.25%
